Screen size: about 39,000 compounds; about 3,300 (8.5%) were called active. For the sample, actives were picked, then their nearest neighbours and some compounds at random.
tested on: HepG2; assay: cytotoxicity call (relative viability < 0.9); details: 10 µM

SMILES	cytotoxicity call
C[C@@H]1CN([C@H](C)CO)C(=O)Cc2cc(NS(=O)(=O)c3cccs3)ccc2O[C@H]1CN(C)CC1CC1	inactive
N[C@@H](CCO)c1cccc(Cl)c1	inactive
CN(C)CCC=C1c2ccccc2COc2ccccc21.Cl	active
Cc1noc(C)c1NC(=O)Nc1ccc2c(c1)C(=O)N([C@@H](C)CO)C[C@H](C)[C@@H](CN(C)Cc1ccc3c(c1)OCO3)OCCCC[C@H](C)O2	inactive
C[C@@H]1CCCCO[C@@H](CN(C)CC2CC2)[C@@H](C)CN([C@H](C)CO)C(=O)c2cc(NS(=O)(=O)c3cn(C)cn3)ccc2O1	inactive
C[C@@H]1CN([C@H](C)CO)C(=O)c2cc(NC(=O)Nc3ccc4c(c3)OCO4)ccc2O[C@@H](C)CCCCO[C@@H]1CN(C)S(=O)(=O)c1ccc(Cl)cc1	inactive
Cc1noc(C)c1S(=O)(=O)N(C)C[C@@H]1Oc2ccc(NS(=O)(=O)c3ccccc3)cc2C(=O)N([C@@H](C)CO)C[C@@H]1C	inactive
Cn1c(=O)c2[nH]c(C3CCCC3)nc2n(C)c1=O	inactive
C[C@@H]1CN([C@H](C)CO)C(=O)c2cc(NC(=O)Nc3ccc(F)cc3)ccc2O[C@@H](C)CCCCO[C@@H]1CN(C)Cc1ccc(C(F)(F)F)cc1	inactive
CO[C@@H]1CN(C)C(=O)c2ccc(NS(=O)(=O)c3cn(C)cn3)cc2OC[C@H](C)N(CCC(F)(F)F)C[C@@H]1C	inactive
O=C(O)CC1CCOCC1	inactive
COc1ccc(S(=O)(=O)Nc2ccc3c(c2)C(=O)N([C@H](C)CO)C[C@@H](C)[C@H](CN(C)C(=O)Nc2ccc(C(F)(F)F)cc2)OCCCC[C@@H](C)O3)cc1	inactive
COc1ccc2c3c([nH]c2c1)[C@H](CO)N(C[C@]13CCN(CC1)C(=O)Nc1ccc(cc1)F)C(=O)c1ccc(cc1)F	inactive
CC(C)NC(=O)Nc1ccc2c(c1)CC(=O)N([C@H](C)CO)C[C@@H](C)[C@H](CN(C)Cc1ccc(Oc3ccccc3)cc1)O2	inactive
CCCNC(=O)N1C[C@]2(CCN(CC2)S(=O)(=O)c2cccc(c2)OC)c2c(n(c3cc(ccc23)OC)C)[C@H]1CO	inactive
C=CC[C@H](CC(=O)NCCO)C(=O)NC[C@H](OC(=O)[C@@H](CC=C)CC(=O)OC(C)(C)C)c1ccccc1	inactive
C[C@@H]1CCCCO[C@@H](CN(C)C(=O)Nc2ccc(C(F)(F)F)cc2)[C@H](C)CN([C@@H](C)CO)C(=O)c2cc(NC(=O)CCC(F)(F)F)ccc2O1	inactive
Cc1ccc(S(=O)(=O)Nc2ccc3c(c2)C(=O)N([C@@H](C)CO)C[C@@H](C)[C@@H](CN(C)CC2CCCCC2)OCCCC[C@@H](C)O3)cc1	active
C[C@@H]1CN([C@H](C)CO)C(=O)c2cc(NS(=O)(=O)c3ccccc3)ccc2O[C@@H]1CN(C)S(=O)(=O)c1ccc(F)cc1	inactive
CC(C)(C)C(=O)OCOP(=O)(COCCn1cnc2c(N)ncnc21)OCOC(=O)C(C)(C)C [listing 2 of 2 here]	active
C[C@@H]1CCCCO[C@@H](CN(C)Cc2ccc3c(c2)OCO3)[C@@H](C)CN([C@@H](C)CO)C(=O)c2cc(NC(=O)Nc3ccc4c(c3)OCO4)ccc2O1	active
COc1ccc(NC(=O)N(C)C[C@H]2Oc3c(NC(=O)Nc4cccc5ccccc45)cccc3C(=O)N([C@H](C)CO)C[C@@H]2C)cc1	inactive
O[C@@H](CCl)CN1CC[N+]2(CC1)CC[N+]1(CCN(C[C@@H](O)CCl)CC1)CC2	inactive
O=C(O)c1ccc2c(ccc3nn(-c4ccc(/C=C/c5ccc(-n6nc7ccc8cc(C(=O)O)ccc8c7n6)cc5S(=O)(=O)O)c(S(=O)(=O)O)c4)nc32)c1	inactive

SMILES	cytotoxicity call
CN1C(=O)c2cc(NS(=O)(=O)c3ccc(F)cc3)ccc2OC[C@H]2O[C@@H](CC(=O)Nc3cccc4ccccc34)CC[C@@H]21	inactive
COc1ccc(C(=O)Nc2cccc(CN3C(=O)[C@@]4(O[C@@H](CC(=O)N5CCC[C@H]5CO)[C@H]([Si](C)(C)c5ccc(OC)cc5)[C@H]4C)c4ccccc43)c2)cc1	inactive
COc1ccc(S(=O)(=O)N2C[C@@H](O)COC[C@H]3O[C@H](CC(=O)NCCN4CCCCC4)CC[C@@H]32)cc1	inactive
CN(C)CCc1cc(Br)c(OCCCNC(=O)/C=C/c2cc(Br)c(OCCN3CCCCC3)c(Br)c2)c(Br)c1	active
Cc1ccc(S(=O)(=O)Nc2ccc3c(c2)CC(=O)N([C@H](C)CO)C[C@@H](C)[C@H](CN(C)C(=O)Nc2cccc4ccccc24)O3)cc1	inactive
COc1ccc(S(=O)(=O)Nc2ccc3c(c2)C(=O)N([C@H](C)CO)C[C@@H](C)[C@@H](CN(C)Cc2ccc(Cl)c(Cl)c2)O3)cc1	inactive
COc1ccc(NC(=O)N(C)C[C@H]2OCCCC[C@@H](C)Oc3ccc(NS(=O)(=O)c4ccc(C)cc4)cc3C(=O)N([C@@H](C)CO)C[C@H]2C)cc1	inactive
COC1(NC(=O)CSCC#N)C(=O)N2C(C(=O)[O-])=C(CSc3nnnn3C)CSC21.[Na+] (stereo not drawn)	inactive
CC(C)(C)C(=O)OCOP(=O)(COCCn1cnc2c(N)ncnc21)OCOC(=O)C(C)(C)C [listing 1 of 2 here]	active
C[C@@H]1CCCCO[C@@H](CN(C)CC2CCCCC2)[C@H](C)CN([C@@H](C)CO)C(=O)c2cc(NC(=O)Nc3ccc(C(F)(F)F)cc3)ccc2O1	active
CC(NCCC(c1ccccc1)c1ccccc1)c1ccccc1.Cl (stereo not drawn)	active
CCC1=NCCO1	inactive
COc1ccc(NC(=O)Nc2ccc3c(c2)C(=O)N([C@@H](C)CO)C[C@@H](C)[C@@H](CN(C)S(=O)(=O)c2ccc(OC)cc2)OCCCC[C@H](C)O3)cc1	inactive
CC(C)NC(=O)Nc1cccc2c1O[C@@H](CN(C)Cc1ccc(-c3ccccc3)cc1)[C@@H](C)CN([C@@H](C)CO)C2=O	inactive
Cc1cccc(Oc2ccc(NC(=O)C3CCC(C)CC3)cc2)c1 (stereo not drawn)	inactive
N[C@H](C(=O)O)[C@@H]1CC(Cl)=NO1	active
CCN([NH2+][O-])c1ccc(O)c(O)c1	inactive
Cc1noc(C)c1NC(=O)N(C)C[C@@H]1Oc2ccc(NC(=O)Cn3cnnn3)cc2C(=O)N([C@H](C)CO)C[C@@H]1C	inactive
C[C@@H]1CCCCO[C@@H](CN(C)C(=O)CCCN(C)C)[C@H](C)CN([C@@H](C)CO)C(=O)c2cc(N(C)C)ccc2O1	inactive
C[C@H](CO)N1C[C@H](C)[C@@H](CN(C)Cc2ccccc2)Oc2c(NC(=O)c3cnccn3)cccc2C1=O	inactive
CO[C@@H]1CN(C)C(=O)c2cc(NS(=O)(=O)CC(F)(F)F)ccc2OC[C@@H](C)N(Cc2ccccn2)C[C@@H]1C	inactive
C[C@@H]1CCCCO[C@H](CN(C)Cc2ccc(C(F)(F)F)cc2)[C@H](C)CN([C@H](C)CO)C(=O)c2cc(NC(=O)Cc3ccccc3)ccc2O1	active
C[C@H](CO)N1C[C@H](C)[C@H](CN(C)C(=O)Nc2ccc3c(c2)OCO3)Oc2ccc(NC(=O)Nc3cccc4ccccc34)cc2C1=O	inactive
C[C@@H]1CN([C@H](C)CO)S(=O)(=O)c2ccc(C#CCC3CCCC3)cc2O[C@@H]1CN(C)C(=O)c1cnccn1	inactive
